# Measurements reported in the supplement of paper PMC3334620.
# Whole data set: some 33,000 sequences, median “E-score (-0.5 to 0.5)” near -0.036, cut for the highest 2% near 0.37. This is one part of a sample in which the highest values are shown more often than they occur.
# Molecular target: T1, Yer064c (UniProt P40041)
# T1 sequence: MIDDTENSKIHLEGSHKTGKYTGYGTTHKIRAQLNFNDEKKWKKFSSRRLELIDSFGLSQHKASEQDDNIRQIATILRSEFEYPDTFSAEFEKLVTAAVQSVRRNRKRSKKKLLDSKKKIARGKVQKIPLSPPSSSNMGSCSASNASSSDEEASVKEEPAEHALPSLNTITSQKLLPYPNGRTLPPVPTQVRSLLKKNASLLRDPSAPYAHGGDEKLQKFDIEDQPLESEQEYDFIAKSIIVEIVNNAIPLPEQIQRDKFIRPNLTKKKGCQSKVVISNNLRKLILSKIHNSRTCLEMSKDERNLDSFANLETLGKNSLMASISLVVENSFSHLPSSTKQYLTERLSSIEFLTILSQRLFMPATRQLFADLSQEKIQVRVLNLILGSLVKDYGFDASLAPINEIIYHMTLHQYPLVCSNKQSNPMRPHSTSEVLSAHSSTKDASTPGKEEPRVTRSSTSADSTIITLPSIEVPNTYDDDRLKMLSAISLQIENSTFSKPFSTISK
# Assay: PBM E-score (8-mer binding enrichment) (E-score (-0.5 to 0.5)); higher = stronger / more preferred TF binding
# Conditions: protein concentration: 200 nM; construct: GST-full length
# Procedure, shortened: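 Bound GST-tagged yeast transcription factors, applied at about 100-200 nM to double-stranded universal all-10-mer Agilent arrays, were detected with fluorescent anti-GST. Scans were normalised with masliner. A modified Wilcoxon-Mann-Whitney statistic, the E-score, was assigned to each ungapped eight-base word pooled with its reverse complement by the Universal PBM Analysis Suite.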
row,Sequence,PBM E-score
1,ATGATTCC,0.456
2,TGTGCTAA,0.0249
3,ACATGAGT,0.375
4,AGCGGAAG,-0.191
5,GTGCGGCA,-0.143
6,AGGTGACA,-0.0676
7,TCTAATAA,0.115
8,GCTAATCA,0.372
9,AGTCGCCA,0.356
10,ATGGAAAG,-0.0473
11,TGCCAGCA,-0.0413
12,ATTGGCTA,0.0683
13,GTAAGTAA,0.0006
14,CAGACTAA,0.317
15,ACGACTAT,0.401
16,AGGGCTGC,-0.346
17,CTCGATTA,0.186
18,CTCCCCGA,-0.0625
19,TAGTGCGA,-0.0974
20,GGCGACCA,-0.416
21,GAGAATCA,0.392
22,CAGTCCCC,-0.225

row,Sequence,PBM E-score
1,TAAGACAA,-0.0363
2,CATCACCA,-0.0269
3,GAGAATTA,-0.167
4,AGTCGCTG,0.303
5,AGCCACTC,0.0575
6,AGTCAACT,0.424
7,GCAATGCC,-0.31
8,GTTATCAA,0.041
9,CAGTCACG,0.413
10,CCGACTAA,0.358
11,CTGGAGAC,-0.0698
12,CGAACTCA,0.225
13,AATAGTCC,0.241
14,CGACTACG,0.337
15,ATTCGTGG,0.186
16,AAGGACTG,0.184
17,ATCAGAAC,0.127
18,GAGAGTCA,0.481
19,GGGAGTTA,-0.0443
20,GACACGCA,-0.104
21,CACTCTGC,-0.0532
22,CTCTAGGA,0.0144

row,Sequence,PBM E-score
1,TCTCACCA,-0.117
2,ATGTAACG,-0.038
3,GGACGTAC,-0.0832
4,AGTACTCC,0.171
5,AAGACAAT,-0.0159
6,ACCTCCTA,-0.134
7,ATGTCAGC,-0.0283
8,GATTCACA,0.375
9,GAACCAGA,0.0172
10,CAGATTAA,0.183
11,GATGATTA,0.47
12,TAGGGCGA,0.0759
13,AGTCAGAA,0.434
14,CGTCAACA,-0.189
15,CCTCACAA,0.038
16,ACATGACG,-0.00033
17,ACTCGAAC,0.136
18,CCGACTCA,0.441
19,CGCCTTTA,0.0724
20,AATCATCC,0.468
21,CACTCCCC,-0.147
22,GGGACTCA,0.405

row,Sequence,PBM E-score
1,AGGCCTGC,-0.27
2,AACTCCTC,-0.169
3,CGTAGTAA,-0.0636
4,AGTCAAGC,0.358
5,GCGGACCA,-0.0691
6,ACCAGTCT,0.0632
7,ACCTGACG,-0.192
8,GAGCGCGC,-0.194
9,CAAGACGC,-0.166
10,AAGTCAAA,0.288
11,GACTATGC,0.397
12,AGATAGTG,0.0368
13,CGTCACTA,0.0406
14,CTGACTTA,0.407
15,AGTCAAAT,0.412
16,AGGTAGTG,-0.0767
17,CAAGATTA,0.199
18,CCATCATC,-0.01
19,ACCGCGGG,0.0814
20,CGATGTAC,-0.0701
21,GTCTATCA,0.0174
